Compound activity: PubChem BioAssay, National Center for Advancing Translational Sciences (NCATS)
HT1080NT lethal = kills 2HG-producing HT-1080-NT fibrosarcoma cells; HT-1080-NT fibrosarcoma viability, CellTiter-Glo ATP luminescence, 48 h; Potency, µM (doses to about 46.1 µM), without a hit: top-dose activity, negative = less viability, actives largely listed as cytotoxic; actives 1.6% (n = 360,000); AID 686970;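 also: NT is the 2HG producing partner of a matched IDH1 knockdown line; potency is read from the fitted curve at half-maximal effect; 0% = DMSO-treated cells and -100% = media-only wells without cells; nearly all actives have a fitted effect of over 55% in size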
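HT-1080-NT fibrosarcoma cells (2HG-overproducing), 750 cells/well in RPMI with 5% FBS, dosed after 2 h and incubated 48 h at 37C. CellTiter-Glo luminescence normalized to DMSO and no-cell wells; concentration-response curves fitted and classed.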
IL-1B inflam inh = inhibitors of inflammasome signaling (IL-1 beta secretion); THP-1 LPS/ATP IL-1B secretion, AlphaLISA, 16 h; stronger effect = lower value; activity change, % at 57.5 µM; actives 4.7% (n = 360,000); AID 743279; in the data active = activity change below about -50%; inconclusive = mostly about -30% to -49%
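THP-1 cells pretreated 1 hr with compounds (up to 57.5 uM final), then stimulated with LPS (250 ng/mL final) plus ATP (1.25 mM final); secreted IL-1B measured by AlphaLISA after 16 hr, decreased signal indicating inhibition.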
HT1080 IDH1KD tx = toxicity to HT-1080 IDH1 knockdown cells (counter line) | Potency, µM (top dose mostly 46.1 µM), for inactives: at the top dose activity, negative = toxicity, actives largely listed as cytotoxic | actives 2% (n = 360,000) | HT-1080 IDH1 knockdown viability, ATP luminescence, 48 h;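 also: potency is read from the fitted curve at half-maximal effect; 0% = DMSO wells and -100% = cell-free medium wells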
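Cytotoxicity counter-line: IDH1KD HT-1080, 48 h, CellTiter-Glo. Curves classed by r2, magnitude and activity.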
TDP1 cell CPT = DT40-hTDP1 cell growth loss with CPT; actives 12% (n = 420,000); chicken DT40 Tdp1-/-;hTDP1 cells + 20 nM CPT, ATP luminescence, 48 h; Potency, µM (highest dose often 46.2 µM), for inactives: top-dose activity change, negative = growth inhibition, usual class: inhibitors; also: potency is read from the fitted curve at half-maximal effect; nearly all actives have a fitted effect of over 55% in size
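Chicken DT40 Tdp1-/- cells complemented with human TDP1, 400 cells/well, exposed to compounds plus 20 nM camptothecin for at least 48 h at 37 C; viability read as ATP content by CellTiter-Glo luminescence.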
DT40 TDP1 no CPT = qHTS for Inhibitors of human tyrosyl-DNA phosphodiesterase 1 (TDP1): qHTS in cells in absence of CPT. DT40 Tdp1-/- hTDP1 cells, no CPT, ATP luminescence, 48 h. Potency, µM (top dose mostly 46.2 µM), for the others: at the highest dose activity change, negative = growth inhibition, hits mostly inhibitors. actives 15% (n = 420,000); also: potency is read from the fitted curve at half-maximal effect; nearly all actives have a fitted effect of over 55% in size
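Chicken DT40 Tdp1-/- cells stably complemented with human TDP1 were seeded at 400 cells/well with DMSO in place of 20 nM camptothecin. After compound pinning, cells grew at least 48 hr at 37 °C; viability read by CellTiter-Glo luminescence.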
* marks the source's active call; other numbers are inactive results; ! = not confirmed by another sample; [ ] = remark or other dose. A selection: hits, their analogues and other compounds. The true share with any hit is near 19%. Unless noted, calls follow the shape of the dose curve; as a rule, active = well fitted curve in the direction sought with a large enough effect; inconclusive = small, poorly fitted or top-dose-only effect, or another doubt; inactive = no such curve, though single readings can be large; an effect the other way counts as inactive or inconclusive. Unless noted, % is scaled to controls: 0 for no effect and ±100 for the full control effect.

Screening CCOc1cc(C(=O)NCc2ccco2)cc(OCC)c1OCC returned HT1080NT lethal 16%, IL-1B inflam inh -24, HT1080 IDH1KD tx 1%, TDP1 cell CPT 5% and DT40 TDP1 no CPT -10%.
`COc1ccccc1CCC(=O)Oc1ccccc1C#N` gave HT1080NT lethal -4%, IL-1B inflam inh 0, HT1080 IDH1KD tx 4%, TDP1 cell CPT -3% and DT40 TDP1 no CPT -6%.
For C=CCOC(=O)C1=C[C@@H](c2ccc(C(F)(F)F)cc2)[C@H](CCCO)[C@@H](OCC)O1 the results were HT1080NT lethal 2%, IL-1B inflam inh 6, HT1080 IDH1KD tx 0%, TDP1 cell CPT 23µM* and DT40 TDP1 no CPT 12µM*.
For Cc1ccc(Cn2ccsc2=NC(=O)CCl)cc1 the results were HT1080NT lethal 1µM*, IL-1B inflam inh -100*, HT1080 IDH1KD tx 12µM*, TDP1 cell CPT 12µM* and DT40 TDP1 no CPT 5.8µM*.
Cc1ccc(-c2nn3c(C)nnc3c3ccccc23)cc1S(=O)(=O)NCc1ccco1 was read as HT1080NT lethal -1%, IL-1B inflam inh inconclusive, HT1080 IDH1KD tx -5%, TDP1 cell CPT 15µM* and DT40 TDP1 no CPT inconclusive.
For NC(=O)c1nsc(C(=O)N(c2ccc(Cl)cc2)C(C(=O)NCC2CCCO2)c2cccs2)c1N (centres undefined) the results were HT1080NT lethal 24%, IL-1B inflam inh -83*, HT1080 IDH1KD tx 4%, TDP1 cell CPT inconclusive and DT40 TDP1 no CPT inconclusive.
`CC(=O)Nc1cc(-c2cccnc2)cn2c(-c3cccc(C(F)(F)F)c3)cnc12` gave HT1080NT lethal -20%, IL-1B inflam inh -12, HT1080 IDH1KD tx -9%, TDP1 cell CPT 18µM* and DT40 TDP1 no CPT inconclusive.
Screening COc1ccc(NS(=O)(=O)c2ccc(C(=O)N3CCC(C)CC3)cc2)cc1 returned HT1080NT lethal -5%, IL-1B inflam inh -2, HT1080 IDH1KD tx -13%, TDP1 cell CPT 23µM* and DT40 TDP1 no CPT inconclusive.
Screening COc1ccc(C2=CSC3=NCCN23)cc1OC returned HT1080NT lethal 0%, IL-1B inflam inh 12, HT1080 IDH1KD tx -12%, TDP1 cell CPT 5% and DT40 TDP1 no CPT inconclusive.
`O=C(Nc1ccc2c(c1)OCO2)C1Cc2c(-c3ccc(Cl)cc3)ccnc2O1` (centres undefined) gave HT1080NT lethal 23µM*, IL-1B inflam inh -53*, HT1080 IDH1KD tx inconclusive, TDP1 cell CPT inconclusive and DT40 TDP1 no CPT inconclusive.
CCCSc1nc2c3c(sc2c(=O)[nH]1)CC(C)(CC)OC3 (centres undefined) was read as HT1080NT lethal 1%, IL-1B inflam inh 16, HT1080 IDH1KD tx -17%, TDP1 cell CPT -5% and DT40 TDP1 no CPT -12%.
`CCOc1ccc(-c2cc3nc(C4CCN(C(=O)OC(C)(C)C)CC4)c(C(=O)Nc4cccc(Cl)c4C)cn3n2)cc1` gave TDP1 cell CPT 18µM* and DT40 TDP1 no CPT 15µM*.
Screening O=C(OCc1cc(=O)n2ccsc2n1)c1ccc(O)cc1O returned HT1080NT lethal -2%[9.24 µM], IL-1B inflam inh -26, HT1080 IDH1KD tx -3%, TDP1 cell CPT -20% and DT40 TDP1 no CPT -17%.
Screening COc1ccc(S(=O)(=O)N2CCCC(C(=O)NCc3ccncc3)C2)cc1 (centres undefined) returned HT1080NT lethal -7%, IL-1B inflam inh -13, HT1080 IDH1KD tx -6%, TDP1 cell CPT inconclusive and DT40 TDP1 no CPT inconclusive.
`CN1CCC(N(C)C(=O)c2cc(-c3ccccc3Cl)nc3ccccc23)CC1` gave HT1080NT lethal -21%, IL-1B inflam inh 0, HT1080 IDH1KD tx -7%, TDP1 cell CPT inconclusive and DT40 TDP1 no CPT inconclusive.
Screening NC(=O)C1=C[C@@H](c2ccc(C(F)(F)F)cc2)C[C@@H](OCc2ccc(CO)cc2)O1 returned HT1080NT lethal 0%, IL-1B inflam inh -13, HT1080 IDH1KD tx -1%, TDP1 cell CPT inconclusive and DT40 TDP1 no CPT 15µM*.
For Cc1ccc2nc(-c3cc(NC(=O)/C=C/c4ccccc4)ccc3Cl)oc2c1 the results were TDP1 cell CPT 23µM* and DT40 TDP1 no CPT 16µM*.
Screening CCOc1ccccc1NC(=O)C(CC)Sc1nc2ccncc2[nH]1 (centres undefined) returned HT1080NT lethal -8%, IL-1B inflam inh 11, HT1080 IDH1KD tx -11%, TDP1 cell CPT inconclusive and DT40 TDP1 no CPT 16µM*.
`CCOc1ccc(N(C)S(=O)(=O)c2ccc(C)c(C(=O)OCC(=O)c3c[nH]c4ccccc34)c2)cc1` gave HT1080NT lethal 21%, IL-1B inflam inh -17, HT1080 IDH1KD tx 17%, TDP1 cell CPT 0% and DT40 TDP1 no CPT -5%.
For COC(=O)c1ccc2nc(Nc3nc4c(F)cc(F)cc4s3)sc2c1 the results were HT1080NT lethal -10%, IL-1B inflam inh 22, HT1080 IDH1KD tx -5%, TDP1 cell CPT inconclusive and DT40 TDP1 no CPT 16µM*.
Screening C=C(C)CNC(=S)N/N=C(\C)c1ccc(Cl)s1 returned HT1080NT lethal 4%, IL-1B inflam inh 18, HT1080 IDH1KD tx 7%, TDP1 cell CPT inconclusive and DT40 TDP1 no CPT 16µM*.
`CN(Cc1ccccc1)c1ccc(C(=O)O)cc1[N+](=O)[O-]` gave HT1080NT lethal 2%, IL-1B inflam inh -1, HT1080 IDH1KD tx 0%, TDP1 cell CPT -1% and DT40 TDP1 no CPT -3%.
`Cc1nc(N2CCOCC2)nc(Oc2ccccc2)c1[N+](=O)[O-]` gave HT1080NT lethal 1%, IL-1B inflam inh -7, HT1080 IDH1KD tx -3%, TDP1 cell CPT -8% and DT40 TDP1 no CPT -24%.
Screening Cc1cccc(OCC(=O)NC2CCCc3ccccc32)c1C (centres undefined) returned HT1080NT lethal inconclusive, IL-1B inflam inh 25, HT1080 IDH1KD tx -26%, TDP1 cell CPT inconclusive and DT40 TDP1 no CPT 16µM*.
O=C(CN1C(=O)C(c2ccc(F)cc2)=NC12CCCC2)Nc1ccc(F)cc1 was read as HT1080NT lethal -4%, IL-1B inflam inh -20, HT1080 IDH1KD tx -4%, TDP1 cell CPT 8.2µM* and DT40 TDP1 no CPT 5.8µM*.
COCc1ccc(O)c2ncccc12 was read as HT1080NT lethal 4.6µM*, IL-1B inflam inh 118, HT1080 IDH1KD tx 5.8µM*, TDP1 cell CPT 4.6µM* and DT40 TDP1 no CPT 4.6µM*.
`Cc1ccc(C(=O)NCC(=O)OCC(=O)Nc2ncc(C(F)(F)F)cc2Cl)cc1` gave HT1080NT lethal -14%, IL-1B inflam inh 0, HT1080 IDH1KD tx -1%, TDP1 cell CPT -5% and DT40 TDP1 no CPT 22%.
For CC(C)N(C)CCOC(=O)c1ccccc1Cl the results were HT1080NT lethal 3%, IL-1B inflam inh 16, HT1080 IDH1KD tx -6%, TDP1 cell CPT -20% and DT40 TDP1 no CPT 1%.
